Among the data in PubChem BioAssay (NCI) are growth values, retold here.

Compounds without any hit were thinned out: in the full panel of roughly 83,000, 20% have a hit.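 A percent growth of 40 corresponds to 60% growth inhibition; 0 means no net growth; -100 means all cells died. Active threshold: below 10.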 The source made the active and inactive calls.

For one assay, the system named is OVCAR-5 ovarian. Nature of the assay: NCI-60 one-dose screen, 48 h (100 = growth as untreated, 0 = no growth, -100 = all killed). Particulars: 10 µM unless noted.
For `COc1cc(Cn2c(SCCC(=O)Nc3ccc(F)cc3)nc3ccccc3c2=O)cc(OC)c1OC`, the growth is 94.1% (inactive).
Same read-out and setting: under `O=C(O)c1cn(C2CC2)c2cc(N3CCN(S(=O)(=O)c4ccc(Cl)c(Cl)c4)CC3)c(F)cc2c1=O` stands 12.5% (inactive).
Regarding `COc1cc(NCCCN=C(N)NC(N)=NC(C)C)c2ncccc2c1`, the growth was 57.6% (inactive).
Same read-out and setting: under `O=C(O)c1cccc([N+](=O)[O-])c1/C=C/c1ccccc1` stands 108% (inactive).
On the same count and under the same terms, in the case of `NC(CC(N)C(=O)O)C(=O)O` (stereo unspecified) it was 97% (inactive).
Regarding `O=C(O)c1ccc(-n2c(=O)c3ccccc3c3ccccc3c2=O)cc1`, the growth was 99.6% (inactive).
`COc1cc(Cn2c(SCC(=O)Nc3ccc(Cl)cc3)nc3ccccc3c2=O)cc(OC)c1OC`: the growth was 82.2% (inactive).
Still for that read-out and setting: in the case of `CN(C)c1ncc(-c2ccc(C(F)(F)F)cc2)c(NC2CCCCCC2)n1` it was 87.3% (inactive); in that of `Nc1c(C(=O)Nc2ccccc2)sc2nc3c(cc12)CCCCC3`, 43.8% (inactive); in that of `CCn1cc(C(=O)O)c(=O)c2cc(F)c(N3CCN(S(=O)(=O)c4c(C)cc(C)cc4C)CC3)cc21`, 88.6% (inactive).
Take `CCn1cc(C(=O)O)c(=O)c2cc(F)c(N3CCN(S(=O)(=O)c4ccc(Cl)cc4Cl)CC3)cc21`: the growth is 7.92% (active).
As to `COC12CC(=O)C(C(C)=O)=C(O)C1(C)c1c(O)c(C)c(O)c(C(C)=O)c1O2` (stereo unspecified), the growth was 99.7% (inactive).
On the same count and under the same terms, under `CCCC(C(=O)OCC)C(C)OC(=O)OCC` (stereo unspecified) stands 108% (inactive); under `NC(=O)NC(=O)/C=C/C(=O)OCCCl`, 96.9% (inactive).
For the molecule `Cc1ccc(C2=NN(c3ccc(S(=O)(=O)NC(=O)NCc4ccccc4)cc3)C(c3ccc(N(C)C)cc3)C2)c(C)c1` (stereo unspecified), the growth was 55.1% (inactive).
For the molecule `COc1ccc(-c2cn[nH]c2-c2cc(OC)c3c(c2)OCO3)cc1`, the growth was 46.1% (inactive).
The same measure, in the same setting: in the case of `CCCCCCCCCCCCNC(=S)N/N=C/c1ccc(Cl)c(Cl)c1` it was 93.9% (inactive).
Same read-out and setting: in the case of `Oc1ccc(Cl)cc1-c1cc(-c2ccc(Cl)cc2)n[nH]1` it was 73.3% (inactive); in that of `COc1cc(NC(=O)CSc2nc3ccc(C)cc3c(=O)n2-c2ccccc2)cc(OC)c1OC`, 99.5% (inactive); in that of `Clc1nc(-c2cccnc2)nc2sc3c(c12)CCCCCC3`, 102% (inactive).
On the same count and under the same terms, under `CCCCCCCCCCCCCCCCC(Br)C(=O)O` (stereo unspecified) stands 99.3% (inactive).
As to `CCN(Cc1ccccc1)c1ccc(SC#N)cc1`, the growth was 97.2% (inactive).
On the same count and under the same terms, under `CCCCCC(=O)OCc1ccccc1` stands 105% (inactive); under `COc1ccc(S(=O)(=O)N2CCN(c3cc4c(cc3F)c(=O)c(C(=O)O)cn4C3CC3)CC2)c(OC)c1`, 110% (inactive).
Consider `COc1cc2nc(N3CCC[C@@H](NC4=CC(=O)c5ccccc5C4=O)C3)nc(N)c2cc1OC`, for which the growth was 110% (inactive).
On the same count and under the same terms, in the case of `COc1ccccc1CNCCCN1C(=O)c2ccc3c4c(ccc(c24)C1=O)C(=O)N(CCCNCCCCNCCCCN)C3=O` it was 24.5% (inactive); in that of `Cc1cc(C)c(S(=O)(=O)N2CCN(c3cc4c(cc3F)c(=O)c(C(=O)O)cn4C3CC3)CC2)c(C)c1`, 42.2% (inactive).
On the same count and under the same terms, in the case of `COc1ccc(NC(=O)CSc2nc3ccccc3c(=O)n2-c2ccccc2C(F)(F)F)c(OC)c1OC` it was 97.5% (inactive); in that of `CNC(C)=O`, 95.8% (inactive); in that of `CCN(CC)P(=O)(N(CC)CC)N(CCCSC/C=C(\C)CC/C=C(\C)CCC=C(C)C)CCCN1CCN(C)CC1`, 103% (inactive).
In the case of `COc1ccc(NC(=O)CSc2nc3ccc(Cl)cc3c(=O)n2-c2ccccc2C(F)(F)F)c(OC)c1OC`, the growth was 96.9% (inactive).
With `O=S(=O)(O)CCl`, the growth is 98.3% (inactive).
Still for that read-out and setting: under `COc1ccc(OC)c(C(=O)c2oc3ccc(Br)cc3c2N)c1` stands 45.5% (inactive); under `COc1cc(NCCN=C(N)NC(N)=NC(C)C)c2ncccc2c1`, 80.2% (inactive).
Consider `CC(=O)Nc1nc(C(=O)N2N=C(C)/C(=C/c3cccs3)C2=O)cs1`, for which the growth is 115% (inactive).
As to `CC(C)[C@H](CO)Nc1nc(Nc2ccc(C(=O)NCCNS(=O)(=O)c3cccc4c(N(C)C)cccc34)c(Cl)c2)c2ncn(C(C)C)c2n1`, the growth was 49.4% (inactive).
For `CCn1cc(C(=O)O)c(=O)c2cc(F)c(N3CCN(S(=O)(=O)c4cccc5ccccc45)CC3)cc21`, the growth is 15.5% (inactive).
As to `O=C1Nc2ccc(Br)cc2C1=N/C=c1\[nH]c(=O)/c(=C/c2ccc(Cl)cc2)s1`, the growth is 106% (inactive).

The next assay relates to OVCAR-4 ovarian. The assay is described as above. Conditions: 10 µM unless noted.
As to `COc1cc(Cn2c(SCCC(=O)Nc3ccc(F)cc3)nc3ccccc3c2=O)cc(OC)c1OC`, the growth is 85% (inactive).
With `O=C(O)c1cn(C2CC2)c2cc(N3CCN(S(=O)(=O)c4ccc(Cl)c(Cl)c4)CC3)c(F)cc2c1=O`, the growth is 20.8% (inactive).
Same read-out and setting: in the case of `COc1cc(NCCCN=C(N)NC(N)=NC(C)C)c2ncccc2c1` it was 11.3% (inactive).
Turning to `O=C(O)c1cccc([N+](=O)[O-])c1/C=C/c1ccccc1`, the growth is 83.2% (inactive).
Same read-out and setting: under `NC(CC(N)C(=O)O)C(=O)O` (stereo unspecified) stands 99.2% (inactive); under `O=C(O)c1ccc(-n2c(=O)c3ccccc3c3ccccc3c2=O)cc1`, 119% (inactive); under `COc1cc(Cn2c(SCC(=O)Nc3ccc(Cl)cc3)nc3ccccc3c2=O)cc(OC)c1OC`, 53.4% (inactive).
Still for that read-out and setting: in the case of `CN(C)c1ncc(-c2ccc(C(F)(F)F)cc2)c(NC2CCCCCC2)n1` it was 45.4% (inactive); in that of `Nc1c(C(=O)Nc2ccccc2)sc2nc3c(cc12)CCCCC3`, 15.3% (inactive).
Turning to `CCn1cc(C(=O)O)c(=O)c2cc(F)c(N3CCN(S(=O)(=O)c4c(C)cc(C)cc4C)CC3)cc21`, the growth was 91.4% (inactive).
Consider `CCn1cc(C(=O)O)c(=O)c2cc(F)c(N3CCN(S(=O)(=O)c4ccc(Cl)cc4Cl)CC3)cc21`, for which the growth is 129% (inactive).
Still for that read-out and setting: in the case of `COC12CC(=O)C(C(C)=O)=C(O)C1(C)c1c(O)c(C)c(O)c(C(C)=O)c1O2` (stereo unspecified) it was 85.9% (inactive).
Same read-out and setting: under `CCCC(C(=O)OCC)C(C)OC(=O)OCC` (stereo unspecified) stands 108% (inactive); under `NC(=O)NC(=O)/C=C/C(=O)OCCCl`, 107% (inactive).
Still for that read-out and setting: in the case of `Cc1ccc(C2=NN(c3ccc(S(=O)(=O)NC(=O)NCc4ccccc4)cc3)C(c3ccc(N(C)C)cc3)C2)c(C)c1` (stereo unspecified) it was 57.7% (inactive).
In the case of `COc1ccc(-c2cn[nH]c2-c2cc(OC)c3c(c2)OCO3)cc1`, the growth was 51% (inactive).
On the same count and under the same terms, in the case of `CCCCCCCCCCCCNC(=S)N/N=C/c1ccc(Cl)c(Cl)c1` it was 99.3% (inactive); in that of `Oc1ccc(Cl)cc1-c1cc(-c2ccc(Cl)cc2)n[nH]1`, 35% (inactive); in that of `COc1cc(NC(=O)CSc2nc3ccc(C)cc3c(=O)n2-c2ccccc2)cc(OC)c1OC`, 68.9% (inactive).
Same read-out and setting: in the case of `Clc1nc(-c2cccnc2)nc2sc3c(c12)CCCCCC3` it was 97.1% (inactive); in that of `CCCCCCCCCCCCCCCCC(Br)C(=O)O` (stereo unspecified), 97.8% (inactive).
The same measure, in the same setting: under `CCN(Cc1ccccc1)c1ccc(SC#N)cc1` stands 50.5% (inactive); under `CCCCCC(=O)OCc1ccccc1`, 110% (inactive); under `COc1ccc(S(=O)(=O)N2CCN(c3cc4c(cc3F)c(=O)c(C(=O)O)cn4C3CC3)CC2)c(OC)c1`, 101% (inactive).
Take `COc1cc2nc(N3CCC[C@@H](NC4=CC(=O)c5ccccc5C4=O)C3)nc(N)c2cc1OC`: the growth was 81.5% (inactive).
On the same count and under the same terms, under `COc1ccccc1CNCCCN1C(=O)c2ccc3c4c(ccc(c24)C1=O)C(=O)N(CCCNCCCCNCCCCN)C3=O` stands -33.8% (active); under `Cc1cc(C)c(S(=O)(=O)N2CCN(c3cc4c(cc3F)c(=O)c(C(=O)O)cn4C3CC3)CC2)c(C)c1`, 75.6% (inactive); under `COc1ccc(NC(=O)CSc2nc3ccccc3c(=O)n2-c2ccccc2C(F)(F)F)c(OC)c1OC`, 97.3% (inactive).
On the same count and under the same terms, in the case of `CNC(C)=O` it was 104% (inactive); in that of `CCN(CC)P(=O)(N(CC)CC)N(CCCSC/C=C(\C)CC/C=C(\C)CCC=C(C)C)CCCN1CCN(C)CC1`, 92.5% (inactive); in that of `COc1ccc(NC(=O)CSc2nc3ccc(Cl)cc3c(=O)n2-c2ccccc2C(F)(F)F)c(OC)c1OC`, -4.33% (active).
With `O=S(=O)(O)CCl`, the growth is 105% (inactive).
Take `COc1ccc(OC)c(C(=O)c2oc3ccc(Br)cc3c2N)c1`: the growth was 49.4% (inactive).
As for `COc1cc(NCCN=C(N)NC(N)=NC(C)C)c2ncccc2c1`, the growth was -40.1% (active).
Same read-out and setting: under `CC(=O)Nc1nc(C(=O)N2N=C(C)/C(=C/c3cccs3)C2=O)cs1` stands 106% (inactive); under `CC(C)[C@H](CO)Nc1nc(Nc2ccc(C(=O)NCCNS(=O)(=O)c3cccc4c(N(C)C)cccc34)c(Cl)c2)c2ncn(C(C)C)c2n1`, 41.8% (inactive); under `CCn1cc(C(=O)O)c(=O)c2cc(F)c(N3CCN(S(=O)(=O)c4cccc5ccccc45)CC3)cc21`, 23.9% (inactive).
On the same count and under the same terms, in the case of `O=C1Nc2ccc(Br)cc2C1=N/C=c1\[nH]c(=O)/c(=C/c2ccc(Cl)cc2)s1` it was 108% (inactive).
